Drawing on PubChem BioAssay (EPA / NIEHS), this text covers AC50 and outcome for 10 compounds.

For orientation: AC50 means the concentration at which the activity in the assay is half-maximal.

Activity calls are given as the source filed them. The calls were made as follows: active = hit-call score of the fitted dose curve at least 0.9, where 1 is the maximum; inactive = score below 0.9.

The subject of the assay is SRD5A2 (gene 6716). As to the kind of experiment: CCTE_Deisenroth_5AR_NBTE_ratio: CCTE's 5alpha-reductase NanoBRET Target Engagement Assay - Ratio, Deisenroth Lab (AID 2284322). The following applies: actives raise or lower the signal. Here is the method:
CCTE_Deisenroth_5AR NBTE (5alpha-reductase NanoBRET Target Engagement Assay) is a cell-based, single-readout assay that uses HEK293T, a human kidney cell line, with measurements taken at 5 hours after chemical dosing in a 384 well plate. This assay includes a primary and secondary screen as well as an autofluorscence screen.CCTE_Deisenroth_5AR NBTE_ratio is one of four assay components calculated from the CCTE_Deisenroth_5AR NBTE assay. It is designed to measure the ratio of target acceptor fluorophore resonance to donor bioluminescent signals.Data from the assay component CCTE_Deisenroth_5AR NBTE_ratio was analyzed into 1 assay endpoint. This assay endpoint, CCTE_Deisenroth_5AR NBTE_ratio, was analyzed with bidirectional fitting relative to DMSO as the negative control and baseline of activity. Using a type of inducible reporter, gain or loss-of-signal activity can be used to understand changes in 5alpha-reductase catalytic function. Furthermore, this assay endpoint can be referred to as a primary readout. To generalize the intended target to other relatable targets, this assay endpoint is annotated to the misc protein intended target family, where the subfamily is 5-alpha reductase.
For transient expression of the SRD5A2-NanoLuc fusion protein, HEK293T cells are reverse transfected with pNLF1-C-SRD5A2 expression vector and incubated for 20 hours to facilitate fusion protein expression. For assay setup, 384-well non-binding surface (NBS) microplates are pre-dispensed with test chemical across an 8-point concentration series (10 nM - 29.9 uM) with two technical replicates per run. Cell suspensions are dispensed into the microplates and incubated with test chemical for a duration of three hours. Following pre-incubation with test chemical, the testosterone tracer is dispensed into each well and incubated an additional two hours. The total incubation period with test chemical is five hours, with testosterone tracer added the final two hours to reach target engagement equilibrium. For the NanoBRET endpoint measurements, a solution of Nano-Glo substrate and extracellular NanoLuc inhibitor solution is added to each test well and immediately scanned on a plate reader configured with multichromatic emission settings for donor luminescence ([…]) and acceptor fluorescence ([…]). DMSO solvent controls are included as baseline control. Plate-matched samples are run with mock tracer conditions or testosterone tracer to discriminate any potential non-specific substrate interference.
Background: BRET reads energy transfer from a luciferase to a nearby fluorophore.
`CCCCCCCCn1sccc1=O`: the AC50 is 71.1 µM (active).

Take `CCC[CH2][Sn]([Cl])([CH2]CCC)[CH2]CCC`: the AC50 is 16.8 µM (active). Take `C[C@]12C=CC3=C4CCC(=O)C=C4CC[C@H]3[C@@H]1CC[C@@H]2O`: the result was inactive. Take `Nc1ccc(N=Nc2ccccc2)cc1`: the AC50 was 50 µM (active). For the compound `CC(C)(O)c1cnn2c(-c3ccc(F)c(-c4c(F)cccc4C#N)c3)cnc2n1`, the AC50 was 13.5 µM (active).

Consider `c1ccc2c(c1)-c1cccc3cccc-2c13`, for which the outcome was inactive. As to `Cc1cc(N=Nc2ccccc2C)ccc1N`, the AC50 was 50 µM (active). Same read-out and setting: then `Cc1ccc(N)c(N)c1`, with 22.7 µM (active). With `COc1cc(C=O)cc2c1[C@H](COC(N)=O)[C@]1(OC(C)=O)ON2C[C@H]2[C@@H]1N2C(C)=O`, the result was inactive. For the compound `[Cl-].[Cl-].[Hg+2]`, the AC50 is 75.4 µM (active).
